The record followed here is PubChem BioAssay.

Test [1] can be described thus: sensitizers of A549 cells to miR-34 induction, primary screen, imaging, A549 dox-inducible miR-34, nuclei and caspase counts (AID 1347080). The settings on record: A549 miR-34 inducible, Hoechst nuclei count, 48 h.
Test [2] in a line: survival rescue of mitochondrial mutant cells in low glucose, primary screen, MELAS cybrids, Rieske KO mouse fibroblasts, CellTiter-Glo (AID 1508586;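 active = mean z-score across replicates of 1.96 or higher in either the MELAS or the Rieske mutant cell line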;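 note: z relative to plate mean and SD of compound and empty wells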).
Test [3] concerns the target NAD(+) hydrolase SARM1 (Homo sapiens) (UniProt Q6SZW1). Put plainly: SARM1 TIR NADase inhibitors, cell lysate, NAD-Glo luminescence (AID 1508614;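 active = compound whose remaining NAD level is above about 45 nM, limit read from the data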;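 note: higher remaining NAD means stronger inhibition of SARM1 NADase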). The settings on record: SAM-TIR HEK293T lysate NADase, at 1 µM, stronger effect = higher value.
In test [4] the target is Mitogen-activated protein kinase 7 (Homo sapiens) (UniProt Q13164). Put plainly: ERK5 transactivation activators in reporter cells, primary screen, cell-based, HTS (AID 1508626;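 active = luciferase signal above three times the same-plate solvent-only control wells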;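 note: luciferase driven by Gal4-ERK5 fusion binding five Gal4 sites before minimal TATA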). The settings on record: HeLa Gal4-ERK5 transactivation, 18 h, at 5 µM, stronger effect = higher value.
Setting [5] is: stronger effect = lower value, cell number ratio, induced over uninduced.
[6] abbreviates: measured here: relative caspase fold change +Dox/-Dox.
Where [7] appears, read: measured here: total cells with miR-34 induction, stronger effect = lower value.
Setting [8] is: measured here: total cells without miR-34 induction.
The mark [9] stands for this setting: MELAS cybrid survival, CellTiter-Glo 48 h, stronger effect = higher value.
The mark [10] stands for this setting: Rieske KO mouse fibroblast survival, CellTiter-Glo 72 h.

Several values for one entry are separate records, joined by “and”; a condition that tells them apart may be missing. Equal entries are not always repeated. Activity calls are given as the source filed them.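 Rule for the calls, unless noted: active = compounds whose cell count with miR-34 switched on is under 0.7 times the count with it off; inactive = the rest.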

Mitogen-activated protein kinase 7 (Homo sapiens), sequence (Q13164 whole entry, looked up, the tested form may be a part): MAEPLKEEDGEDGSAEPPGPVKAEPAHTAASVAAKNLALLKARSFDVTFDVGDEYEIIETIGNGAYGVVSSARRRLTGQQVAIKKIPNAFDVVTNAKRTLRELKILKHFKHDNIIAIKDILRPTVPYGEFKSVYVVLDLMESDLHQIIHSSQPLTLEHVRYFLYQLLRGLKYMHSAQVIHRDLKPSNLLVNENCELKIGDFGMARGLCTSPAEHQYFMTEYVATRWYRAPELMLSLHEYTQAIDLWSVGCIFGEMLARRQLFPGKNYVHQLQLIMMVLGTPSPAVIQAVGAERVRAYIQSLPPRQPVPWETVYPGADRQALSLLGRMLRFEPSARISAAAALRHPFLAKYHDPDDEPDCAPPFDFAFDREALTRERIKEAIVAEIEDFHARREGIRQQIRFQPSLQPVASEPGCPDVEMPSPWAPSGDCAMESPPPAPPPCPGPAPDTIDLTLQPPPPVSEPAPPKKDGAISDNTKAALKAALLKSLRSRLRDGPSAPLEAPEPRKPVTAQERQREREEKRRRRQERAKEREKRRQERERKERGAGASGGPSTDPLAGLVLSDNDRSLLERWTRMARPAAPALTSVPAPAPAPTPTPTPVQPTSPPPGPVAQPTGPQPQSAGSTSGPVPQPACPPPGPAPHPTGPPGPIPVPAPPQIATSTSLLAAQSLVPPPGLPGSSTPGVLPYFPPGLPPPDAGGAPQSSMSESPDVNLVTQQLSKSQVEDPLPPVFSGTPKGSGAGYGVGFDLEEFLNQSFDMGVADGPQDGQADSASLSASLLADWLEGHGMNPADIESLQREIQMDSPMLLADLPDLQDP
NAD(+) hydrolase SARM1 (Homo sapiens), sequence (Q6SZW1 whole entry, looked up, the tested form may be a part): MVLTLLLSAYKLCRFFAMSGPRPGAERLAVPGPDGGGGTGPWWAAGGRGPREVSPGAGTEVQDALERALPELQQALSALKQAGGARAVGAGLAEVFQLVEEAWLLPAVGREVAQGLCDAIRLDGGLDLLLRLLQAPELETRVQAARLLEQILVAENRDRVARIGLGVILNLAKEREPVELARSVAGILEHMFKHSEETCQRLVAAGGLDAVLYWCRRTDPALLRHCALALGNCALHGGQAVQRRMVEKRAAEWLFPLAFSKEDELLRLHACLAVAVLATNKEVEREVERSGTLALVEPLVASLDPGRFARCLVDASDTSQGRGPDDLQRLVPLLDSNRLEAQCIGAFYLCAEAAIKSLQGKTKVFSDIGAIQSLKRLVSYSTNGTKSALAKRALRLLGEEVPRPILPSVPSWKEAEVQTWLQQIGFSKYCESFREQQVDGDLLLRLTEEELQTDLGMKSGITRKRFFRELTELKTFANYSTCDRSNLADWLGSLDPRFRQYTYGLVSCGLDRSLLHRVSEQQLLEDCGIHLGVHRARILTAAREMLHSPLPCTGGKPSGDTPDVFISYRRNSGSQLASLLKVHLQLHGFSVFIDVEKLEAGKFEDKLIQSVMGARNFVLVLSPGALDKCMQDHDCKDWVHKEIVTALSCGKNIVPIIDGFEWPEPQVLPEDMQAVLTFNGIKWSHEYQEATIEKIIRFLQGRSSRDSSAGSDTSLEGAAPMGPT

As for `Nc1ccc(S(=O)(=O)NC(=O)c2ccccc2)cc1`, the fold change in test [1] (setting [5]) was 0.806 (inactive) and 0.919 (inactive); in test [1] (setting [6]), 1.13 and 2.49. In addition, the cell count in test [1] (setting [7]) was 7780 and 10600; in test [1] (setting [8]), 9660 and 11500. The z-score in test [2] (setting [9]) was -0.2 (inactive); in test [2] (setting [10]), -0.379. Besides, in test [3], the remaining NAD was 10 nM (inactive). The luciferase signal in test [4] is 32 AU (inactive).

With `CCN(CC)Cc1cc(Nc2ccnc3cc(Cl)ccc23)ccc1O`, the figures for the fold change in test [1] (setting [5]) and in test [1] (setting [6]) were 0.891 (inactive) and 1.28, respectively. Also, the cell count came out at 7140 in test [1] (setting [7]) and 8010 in test [1] (setting [8]). Moreover, the z-score was 0.684 (inactive) in test [2] (setting [9]) and 0.737 in test [2] (setting [10]). Further, the remaining NAD in test [3] is 10 nM (inactive). Further, the luciferase signal in test [4] is 60 AU (inactive).

For the compound `NC(=O)NC1NC(=O)NC1=O` (stereo unspecified), the fold change in test [1] (setting [5]) was 0.95 (inactive) and 0.875 (inactive); in test [1] (setting [6]), 1.05 and 3.99. Also, the cell count was 8140 and 12000 in test [1] (setting [7]); 8570 and 13800 in test [1] (setting [8]). The z-score was -0.771 (inactive) in test [2] (setting [9]) and 0.175 in test [2] (setting [10]). Further, the remaining NAD in test [3] is 10 nM (inactive). Besides, the luciferase signal in test [4] is 72 AU (inactive).

As for `Cc1c(N(C)C)c(=O)n(-c2ccccc2)n1C`, the fold change in test [1] (setting [5]) was 0.875 (inactive) and 0.837 (inactive); in test [1] (setting [6]), 1.16 and 0.645 and 2.71. Moreover, the cell count in test [1] (setting [7]) is 7950 and 7780 and 11100; in test [1] (setting [8]), 9080 and 9290 and 12700. For the same compound, the z-score in test [2] (setting [9]) is -0.0296 (inactive) and -0.452 (inactive); in test [2] (setting [10]), -0.137 and 0.114. For the same compound, in test [3], the remaining NAD is 10 nM (inactive). For the same compound, the luciferase signal in test [4] is 60 AU (inactive).

With `CC(=O)Nc1ccccc1`, the fold change in test [1] (setting [5]) was 0.942 (inactive) and 0.865 (inactive); in test [1] (setting [6]), 0.456 and 3.01. Moreover, the cell count is 7610 and 11100 in test [1] (setting [7]); 8080 and 12800 in test [1] (setting [8]). Further, the z-score in test [2] (setting [9]) is -0.316 (inactive); in test [2] (setting [10]) it was -0.0672. Also, in test [3], the remaining NAD is 10 nM (inactive). In addition, the luciferase signal in test [4] is 60 AU (inactive).

On to `CCN(CC)CCOC(=O)C(c1ccccc1)c1ccccc1`, for which the fold change in test [1] (setting [5]) is 0.854 (inactive) and 1.02 (inactive) and 0.902 (inactive); in test [1] (setting [6]), 1.3 and 0.648 and 3.67. Moreover, the cell count is 8150 and 4320 and 11300 in test [1] (setting [7]); 9550 and 4250 and 12500 in test [1] (setting [8]). For the same compound, the z-score was -0.171 (inactive) and -1.08 (inactive) in test [2] (setting [9]); 0.0167 and -0.106 in test [2] (setting [10]). In addition, the remaining NAD in test [3] was 10 nM (inactive). In addition, the luciferase signal in test [4] was 84 AU (inactive).

For `O=C(O)CCCC[C@@H]1SC[C@@H]2NC(=O)N[C@@H]21`, the fold change in test [1] (setting [5]) was 0.845 (inactive); in test [1] (setting [6]), 1.66. Besides, the cell count in test [1] (setting [7]) was determined as 8760; in test [1] (setting [8]), 10400. In addition, the z-score in test [2] (setting [9]) was -0.325 (inactive); in test [2] (setting [10]), -0.214. Besides, in test [3], the remaining NAD was 10 nM (inactive). The luciferase signal in test [4] is 256 AU (inactive).

Consider `COc1c2occc2c(OC)c2c(=O)cc(C)oc12`, for which the fold change in test [1] (setting [5]) is 0.924 (inactive); in test [1] (setting [6]) it was 1.18. Besides, the figures for the cell count in test [1] (setting [7]) and in test [1] (setting [8]) were 8440 and 9130, respectively. Moreover, the z-score in test [2] (setting [9]) is -0.15 (inactive); in test [2] (setting [10]), -0.129. Besides, the remaining NAD in test [3] was 10 nM (inactive). In addition, the luciferase signal in test [4] was 80 AU (inactive).

With `CCOc1ccc2nc3cc(N)ccc3c(N)c2c1`, the fold change in test [1] (setting [5]) is 0.785 (inactive) and 0.928 (inactive); in test [1] (setting [6]), 2.5 and 0.759. In addition, the cell count was 3210 and 7370 in test [1] (setting [7]); 4090 and 7950 in test [1] (setting [8]). In addition, the z-score was 7.85 (active) in test [2] (setting [9]) and 4.68 in test [2] (setting [10]). Besides, in test [3], the remaining NAD was 10 nM (inactive). Also, in test [4], the luciferase signal was 32 AU (inactive).

Consider `COc1cnc(NS(=O)(=O)c2ccc(N)cc2)nc1`, for which the fold change in test [1] (setting [5]) was 0.943 (inactive) and 0.91 (inactive) and 0.881 (inactive); in test [1] (setting [6]) it was 1.15 and 0.841 and 2.64. Further, the cell count in test [1] (setting [7]) is 9880 and 7410 and 11400; in test [1] (setting [8]), 10500 and 8140 and 12900. Moreover, the z-score is -0.122 (inactive) and -0.879 (inactive) in test [2] (setting [9]); -1.17 and -0.837 in test [2] (setting [10]). Moreover, in test [3], the remaining NAD is 10 nM (inactive). Also, the luciferase signal in test [4] was 40 AU (inactive).

In the case of `CCN(CCCCOC(=O)c1ccc(OC)c(OC)c1)C(C)Cc1ccc(OC)cc1` (stereo unspecified), the fold change in test [1] (setting [5]) was 0.98 (inactive) and 0.929 (inactive); in test [1] (setting [6]) it was 1.13 and 3.04. In addition, the cell count is 7620 and 11300 in test [1] (setting [7]); 7780 and 12200 in test [1] (setting [8]). Also, the z-score was 1.33 (inactive) in test [2] (setting [9]) and 0.343 in test [2] (setting [10]). Further, the remaining NAD in test [3] is 10 nM (inactive). Also, the luciferase signal in test [4] is 52 AU (inactive).

Consider `CN(C)CCOC(=O)C(c1ccccc1)C1(O)CCCC1` (stereo unspecified), for which the fold change is 0.97 (inactive) and 0.896 (inactive) in test [1] (setting [5]); 0.779 and 1.74 in test [1] (setting [6]). The cell count in test [1] (setting [7]) was 9700 and 10300; in test [1] (setting [8]), 10000 and 11500. In addition, the z-score in test [2] (setting [9]) was 0.757 (inactive); in test [2] (setting [10]), 0.693. Moreover, in test [3], the remaining NAD was 10 nM (inactive). The luciferase signal in test [4] is 104 AU (inactive).

As for `O=c1cc[nH]c(=S)[nH]1`, the fold change in test [1] (setting [5]) is 0.917 (inactive); in test [1] (setting [6]), 0.54. The cell count came to 7500 in test [1] (setting [7]) and 8180 in test [1] (setting [8]). Moreover, the z-score in test [2] (setting [9]) is -0.297 (inactive); in test [2] (setting [10]), -0.0433. For the same compound, the remaining NAD in test [3] was 10 nM (inactive). Further, the luciferase signal in test [4] is 100 AU (inactive).

As for `CC(=O)Oc1cccc2c1C(=O)c1c(OC(C)=O)cc(C(=O)O)cc1C2=O`, the fold change in test [1] (setting [5]) was 0.904 (inactive); in test [1] (setting [6]), 2.1. Also, the cell count was 8090 in test [1] (setting [7]) and 8950 in test [1] (setting [8]). Besides, the z-score in test [2] (setting [9]) was -0.263 (inactive) and -0.828 (inactive); in test [2] (setting [10]), -0.165 and -1.06. Further, in test [3], the remaining NAD was 10 nM (inactive). Also, the luciferase signal in test [4] was 44 AU (inactive).

As for `COc1cccc(OC)c1C(=O)N[C@@H]1C(=O)N2[C@@H]1SC(C)(C)[C@@H]2C(=O)O`, the figures for the fold change in test [1] (setting [5]) and in test [1] (setting [6]) were 0.949 (inactive) and 0.959, respectively. Besides, the cell count in test [1] (setting [7]) is 11700; in test [1] (setting [8]), 12400. Further, the z-score was -0.625 (inactive) in test [2] (setting [9]) and -0.275 in test [2] (setting [10]). For the same compound, the remaining NAD in test [3] is 10 nM (inactive). In addition, the luciferase signal in test [4] was 32 AU (inactive).

For the compound `Cc1ccnc(NS(=O)(=O)c2ccc(N)cc2)n1`, the fold change in test [1] (setting [5]) is 0.871 (inactive) and 0.913 (inactive); in test [1] (setting [6]), 1.08 and 0.734 and 2.66. Besides, the cell count is 8890 and 7940 and 11400 in test [1] (setting [7]); 10200 and 8690 and 12500 in test [1] (setting [8]). Besides, the z-score in test [2] (setting [9]) is -0.105 (inactive) and 0.577 (inactive); in test [2] (setting [10]), -0.152 and -0.312. Moreover, the remaining NAD in test [3] is 10 nM (inactive). The luciferase signal in test [4] is 68 AU (inactive).

Consider `Cn1c([N+](=O)[O-])cnc1COC(N)=O`, for which the fold change in test [1] (setting [5]) was 0.949 (inactive) and 0.998 (inactive) and 0.92 (inactive); in test [1] (setting [6]), 0.814 and 0.524 and 4.33. Also, the cell count is 9230 and 8250 and 11400 in test [1] (setting [7]); 9730 and 8270 and 12400 in test [1] (setting [8]). Moreover, the z-score is -0.153 (inactive) and -0.082 (inactive) in test [2] (setting [9]); -0.129 and 0.703 in test [2] (setting [10]). For the same compound, the remaining NAD in test [3] is 10 nM (inactive). Further, the luciferase signal in test [4] was 108 AU (inactive).
